Measurements from PubChem BioAssay (NCI).
Compounds without any hit were thinned out: in the full panel of roughly 83,000, 20% have a hit.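 96-well plates, one dose, 48 hours. Percent growth reported; active if below 10.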 The source made the active and inactive calls.

Key:
Assay in all cases: NCI-60 one-dose screen, 48 h (100 = growth as untreated, 0 = no growth, -100 = all killed)
Details in all cases: 10 µM unless noted
NCI-H23 lung = test system: NCI-H23 lung
NCI-H226 lung = test system: NCI-H226 lung
NCI-H322M lung = test system: NCI-H322M lung
HOP-62 NSCLC = test system: HOP-62 NSCLC
NCI-H460 lung = test system: NCI-H460 lung
HOP-92 NSCLC = test system: HOP-92 NSCLC
NCI-H522 lung = test system: NCI-H522 lung
A549/ATCC NSCLC = test system: A549/ATCC NSCLC
786-0 renal = test system: 786-0 renal
COLO 205 colon = test system: COLO 205 colon

Measured: growth

COc1ccc2c(c1)C(C)Cc1c(ncnc1-n1c(C)nc3ccccc31)N2C (stereo not given)
active: NCI-H460 lung 7.77% | HOP-92 NSCLC -4.69% | COLO 205 colon -11.3%
inactive: NCI-H23 lung 30.2% | NCI-H226 lung 63.7% | NCI-H322M lung 39.5% | HOP-62 NSCLC 33.6% | NCI-H522 lung 20.9% | A549/ATCC NSCLC 35.2% | 786-0 renal 29.2%

Cc1nc2ccccc2n1-c1ncnc2c1CC(C)c1ccccc1N2C (stereo not given)
inactive: NCI-H23 lung 85.6% | NCI-H226 lung 89.7% | NCI-H322M lung 97.8% | HOP-62 NSCLC 68.4% | NCI-H460 lung 102% | HOP-92 NSCLC 51.4% | NCI-H522 lung 72.5% | A549/ATCC NSCLC 70.8% | 786-0 renal 92% | COLO 205 colon 88%

O=C(N/N=C/c1c(Cl)cccc1Cl)c1ccc(C(F)(F)F)nc1Nc1cccc(C(F)(F)F)c1
inactive: NCI-H226 lung 14.2% | HOP-62 NSCLC 28.2% | A549/ATCC NSCLC 18.6%
active: NCI-H23 lung -10.6% | NCI-H322M lung 1.62% | NCI-H460 lung 7.11% | HOP-92 NSCLC 7.35% | NCI-H522 lung -3.43% | 786-0 renal 8.61% | COLO 205 colon -15.4%

O=C1NC(=O)C(Cn2cnc3ccccc32)N1 (stereo not given)
inactive: NCI-H23 lung 98.4% | NCI-H226 lung 103% | NCI-H322M lung 99% | HOP-62 NSCLC 102% | NCI-H460 lung 101% | HOP-92 NSCLC 97.4% | NCI-H522 lung 95.9% | A549/ATCC NSCLC 97.8% | 786-0 renal 99.2% | COLO 205 colon 107%

C/C=C(\C)C(=O)N[C@H]1[C@@H](OC(C)=O)C[C@]2(C)C3CC[C@@]4(C)C(CC[C@@H]4C(C)N(C)C)C3CCC2[C@H]1O (stereo not given in full)
inactive: NCI-H23 lung 74.4% | NCI-H226 lung 101% | NCI-H322M lung 67.7% | HOP-62 NSCLC 91.9% | NCI-H460 lung 59% | HOP-92 NSCLC 71% | NCI-H522 lung 99.4% | A549/ATCC NSCLC 78.5% | 786-0 renal 66.1% | COLO 205 colon 75.8%

CC(=O)OC[C@H]1OC(Sc2sc(C(=O)c3ccc(C)cc3)c(N)c2-c2nc3ccccc3s2)[C@H](OC(C)=O)[C@@H](OC(C)=O)[C@@H]1OC(C)=O (stereo not given in full)
inactive: NCI-H23 lung 56.1% | NCI-H226 lung 30.3% | NCI-H322M lung 81.3% | HOP-62 NSCLC 61.5% | NCI-H460 lung 43.7% | HOP-92 NSCLC 58.8% | NCI-H522 lung 82.1% | A549/ATCC NSCLC 81.9% | 786-0 renal 47.4% | COLO 205 colon 92.2%

COc1cccc2nc3n(c12)C(c1c(F)cccc1F)SC3 (stereo not given)
inactive: NCI-H23 lung 94.8% | NCI-H226 lung 82.7% | NCI-H322M lung 102% | HOP-62 NSCLC 104% | NCI-H460 lung 99% | HOP-92 NSCLC 46.4% | NCI-H522 lung 80.4% | A549/ATCC NSCLC 98% | 786-0 renal 101% | COLO 205 colon 106%

O=C1c2cccc3cccc(c23)C(=O)N1Nc1nc(N2CCOCC2)nc(N2CCN(c3ccccc3)CC2)n1
inactive: NCI-H23 lung 64% | NCI-H226 lung 57.5% | NCI-H322M lung 65.5% | HOP-62 NSCLC 46.3% | NCI-H460 lung 28.8% | NCI-H522 lung 29.9% | A549/ATCC NSCLC 53.1% | 786-0 renal 65.6%
active: HOP-92 NSCLC 7.52% | COLO 205 colon 3.51%

COc1ccc(/C=C/c2c(C(=O)/C=C/c3ccc(C(F)(F)F)cc3)c(C)nc3ccccc23)cc1
inactive: A549/ATCC NSCLC 65.4%
active: NCI-H23 lung -23% | NCI-H226 lung -38.3% | NCI-H322M lung 6.19% | HOP-62 NSCLC -1.82% | NCI-H460 lung -58.9% | HOP-92 NSCLC -64.3% | NCI-H522 lung -0.88% | 786-0 renal -72.5% | COLO 205 colon -28.4%

COc1cccc(Cc2cc(-c3ccccc3)nn(CC(=O)c3ccccc3)c2=O)c1
inactive: NCI-H23 lung 74.2% | NCI-H226 lung 60.7% | NCI-H322M lung 94.1% | HOP-62 NSCLC 60.4% | NCI-H460 lung 37.8% | HOP-92 NSCLC 46.9% | NCI-H522 lung 72.4% | A549/ATCC NSCLC 79.5% | 786-0 renal 55.8% | COLO 205 colon 84.9%

CC(=O)CC(c1cccs1)c1c(-c2ccccc2)[nH]c2ccccc12 (stereo not given)
inactive: NCI-H23 lung 66% | NCI-H226 lung 84.3% | NCI-H322M lung 91.4% | HOP-62 NSCLC 89.5% | NCI-H460 lung 98.4% | HOP-92 NSCLC 72.6% | NCI-H522 lung 80.6% | A549/ATCC NSCLC 91.3% | 786-0 renal 98.9% | COLO 205 colon 107%

COc1ccc2nc(NCCCNCCO)c3sc4ccc(F)cc4c(=O)c3c2c1
active: NCI-H460 lung -72.8% | COLO 205 colon -49.3%
inactive: NCI-H23 lung 62.7% | NCI-H226 lung 87.9% | NCI-H322M lung 67.8% | HOP-62 NSCLC 74% | HOP-92 NSCLC 12.2% | NCI-H522 lung 45.6% | A549/ATCC NSCLC 49.2% | 786-0 renal 56.7%

CCc1cccc2c1S/C(=C/c1ccc(Cl)cc1)C2=O
inactive: NCI-H23 lung 79.6% | NCI-H226 lung 87.2% | NCI-H322M lung 85.4% | HOP-62 NSCLC 80.9% | NCI-H460 lung 102% | HOP-92 NSCLC 83.5% | NCI-H522 lung 91.7% | A549/ATCC NSCLC 97.4% | 786-0 renal 100% | COLO 205 colon 108%

CN1CCN(Cc2ccc(NC(=O)c3cncc(C#Cc4cnccc4C#N)c3)cc2C(F)(F)F)CC1
inactive: NCI-H23 lung 49.2% | NCI-H226 lung 40.4% | NCI-H322M lung 99.4% | HOP-62 NSCLC 76.8% | NCI-H460 lung 59.2% | HOP-92 NSCLC 36% | NCI-H522 lung 66.7% | A549/ATCC NSCLC 90.4% | 786-0 renal 101% | COLO 205 colon 24.6%

Nc1nc(-c2cccc3ccccc23)cc2ccccc12
inactive: NCI-H23 lung 11.1% | NCI-H322M lung 46.5% | HOP-62 NSCLC 13.7% | HOP-92 NSCLC 19% | A549/ATCC NSCLC 28.7% | 786-0 renal 20.9%
active: NCI-H226 lung -7.36% | NCI-H460 lung 0.0786% | NCI-H522 lung -34.3% | COLO 205 colon -18.4%

O=C(Nn1c(NCC(=O)N2c3ccccc3Sc3ccccc32)nnc1-c1ccc(O)cc1)c1ccccc1
inactive: NCI-H23 lung 94.4% | NCI-H226 lung 104% | NCI-H322M lung 104% | HOP-62 NSCLC 99.5% | NCI-H460 lung 105% | HOP-92 NSCLC 91.2% | NCI-H522 lung 93.1% | A549/ATCC NSCLC 106% | 786-0 renal 92.4% | COLO 205 colon 112%

Cc1cccc(OCC(O)CN2CCN(c3ccc(Cl)cc3)CC2)c1 (stereo not given)
inactive: NCI-H23 lung 95.2% | NCI-H226 lung 112% | NCI-H322M lung 125% | HOP-62 NSCLC 118% | NCI-H460 lung 108% | HOP-92 NSCLC 80% | NCI-H522 lung 109% | A549/ATCC NSCLC 98.5% | 786-0 renal 96.5% | COLO 205 colon 96.7%

CCN1C(=O)N(CC)C2Nn3c(s/c(=C4\C(=O)N(CCC(C)C)c5ccccc54)c3=O)=NC21 (stereo not given)
inactive: NCI-H23 lung 87.8% | NCI-H226 lung 83.9% | NCI-H322M lung 92.4% | HOP-62 NSCLC 89.2% | NCI-H460 lung 106% | HOP-92 NSCLC 73.2% | NCI-H522 lung 50.4% | A549/ATCC NSCLC 90% | 786-0 renal 57.1% | COLO 205 colon 73.2%

COc1cc(/C=C/c2c(C(C)=O)c(C)nc3ccccc23)cc(OC)c1OC
inactive: NCI-H23 lung 52.8% | NCI-H226 lung 52.4% | NCI-H322M lung 51.3% | HOP-62 NSCLC 42.4% | NCI-H460 lung 15% | HOP-92 NSCLC 47.8% | NCI-H522 lung 24.6% | A549/ATCC NSCLC 53.4% | 786-0 renal 42.4% | COLO 205 colon 19%

COc1cc(C(=O)/C=C/c2sc(Cl)nc2Cl)cc(OC)c1OC
inactive: NCI-H23 lung 33.9% | NCI-H226 lung 80.5% | NCI-H322M lung 85.4% | HOP-62 NSCLC 85% | NCI-H460 lung 83.9% | HOP-92 NSCLC 51.4% | NCI-H522 lung 33.6% | A549/ATCC NSCLC 90.6% | 786-0 renal 79.2%
active: COLO 205 colon -19.7%

Nc1cc2c(cc1Br)-c1cc(Cl)ccc1C2=O
inactive: NCI-H23 lung 97.1% | NCI-H226 lung 81.1% | NCI-H322M lung 102% | HOP-62 NSCLC 99.1% | NCI-H460 lung 100% | HOP-92 NSCLC 87.6% | NCI-H522 lung 96.1% | A549/ATCC NSCLC 96.7% | 786-0 renal 98.6% | COLO 205 colon 87.3%

CC(C)c1cc(C(C)C)c(S(=O)(=O)Oc2ccc(NC(=O)c3ccc(Cl)cc3)cc2)c(C(C)C)c1
inactive: NCI-H23 lung 15.2% | NCI-H226 lung 51.6% | NCI-H322M lung 60.4% | HOP-62 NSCLC 57.9% | NCI-H460 lung 13.4% | HOP-92 NSCLC 19.1% | A549/ATCC NSCLC 27.5% | 786-0 renal 33.8% | COLO 205 colon 32.7%
active: NCI-H522 lung 7.91%

CC(=O)OC[C@H]1OC(Sc2sc(C(=O)c3ccc(Br)cc3)c(N)c2-c2nc3ccccc3s2)[C@H](OC(C)=O)[C@@H](OC(C)=O)[C@H]1OC(C)=O (stereo not given in full)
inactive: NCI-H23 lung 88.4% | NCI-H226 lung 65.6% | NCI-H322M lung 91.8% | HOP-62 NSCLC 91.1% | NCI-H460 lung 107% | HOP-92 NSCLC 98.3% | NCI-H522 lung 94.1% | A549/ATCC NSCLC 92.2% | 786-0 renal 94.4% | COLO 205 colon 108%

CC1=NN(c2ccc(S(=O)(=O)O)cc2)C(=O)C1N=Nc1ccc(-c2ccc(N=Nc3ccc(OS(=O)(=O)c4ccc(C)cc4)cc3)c(S(=O)(=O)O)c2)cc1 (stereo not given)
inactive: NCI-H23 lung 87.4% | NCI-H226 lung 85.7% | NCI-H322M lung 93.4% | HOP-62 NSCLC 93.7% | NCI-H460 lung 96% | HOP-92 NSCLC 41.1% | NCI-H522 lung 77.8% | A549/ATCC NSCLC 99% | 786-0 renal 90.3% | COLO 205 colon 102%

COc1cc(C(=O)c2cnc(-c3c[nH]c4cccc(C)c34)[nH]2)cc(OC)c1OC
inactive: NCI-H23 lung 24% | NCI-H226 lung 57% | NCI-H322M lung 40.3% | HOP-62 NSCLC 36.2% | A549/ATCC NSCLC 20.4% | 786-0 renal 10.4%
active: NCI-H460 lung 3.6% | HOP-92 NSCLC 5.73% | NCI-H522 lung -4.91% | COLO 205 colon -29.3%

CN(C)CC#Cc1ccc2ncc(C#N)c(Nc3ccc(F)c(Cl)c3)c2c1
inactive: NCI-H23 lung 58.2% | NCI-H226 lung 60.8% | NCI-H322M lung 14.9% | HOP-62 NSCLC 67.8% | NCI-H460 lung 50.8% | HOP-92 NSCLC 56.1% | NCI-H522 lung 45.3% | A549/ATCC NSCLC 51% | 786-0 renal 49.4% | COLO 205 colon 71.3%

CCc1nnc(NC(=O)c2nnn(-c3ccccc3)c2-c2ccco2)s1
inactive: NCI-H23 lung 91.7% | NCI-H226 lung 90.9% | NCI-H322M lung 94.2% | HOP-62 NSCLC 92.9% | NCI-H460 lung 83.7% | HOP-92 NSCLC 91.3% | NCI-H522 lung 90.9% | A549/ATCC NSCLC 96.9% | 786-0 renal 105% | COLO 205 colon 109%
